An excerpt weighted towards active compounds, which were near 3.2% of everything screened.
ANO1 block = mouse TMEM16A channel inhibition, primary screen. HEK293 TMEM16A/YFP iodide influx fluorescence, ionomycin. AID 588511. 1.2% of 310,000 active. normalized B-score (activity score, 25-100; higher = stronger inhibition) at 10 µM. Q8BHY3;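 active means ratio plate-corrected score three or more library SD toward inhibition, starting fluorescence score within five deviations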;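 further: score derived from kinetic fluorescence span divided by baseline fluorescence per well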
CHT allo act = allosterically activates the human high affinity choline transporter; CHT-expressing cells, membrane potential dye, choline EC20; stronger effect = higher value; LV-AA mutant CHT in HEK293 cells; B-score at 10 µM; 0.49% of 310,000 active; AID 488977;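 active means initial fluorescence not abnormally high and integrated response B-score, plate-corrected, over 3 SD above library mean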
CHT block = inhibits the human high affinity choline transporter. B-score at 10 µM. 0.86% of 310,000 active. CHT-expressing cells, membrane potential dye, choline response; stronger effect = lower value;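 active means B-score over 3 SD under the library average, and starting fluorescence ratio not unusually high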;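 further: choline stimulus applied at its EC90 after an EC20 pre-addition; B-score computed on integrated fluorescence ratio after choline addition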
Kir21 block = inhibitors of mouse Kir2.1 inward-rectifier potassium channel; HEK293-Kir2.1, FluxOR thallium flux fluorescence; stronger effect = lower value; P35561; B-score at 10 µM; 0.85% of 310,000 active; AID 1672;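 active means fluorescence ratio B-score at or below minus 3 SD of library scores, with starting-brightness B-score within 2 SD, cut at about -4.2 in these data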;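 further: channel flux triggered by added potassium and thallium sulfate stimulus; B-score of peak minus minimum fluorescence over baseline after thallium stimulus; more negative B-score means stronger Kir2.1 block with less thallium influx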
Target sequence (P35561 whole entry, looked up): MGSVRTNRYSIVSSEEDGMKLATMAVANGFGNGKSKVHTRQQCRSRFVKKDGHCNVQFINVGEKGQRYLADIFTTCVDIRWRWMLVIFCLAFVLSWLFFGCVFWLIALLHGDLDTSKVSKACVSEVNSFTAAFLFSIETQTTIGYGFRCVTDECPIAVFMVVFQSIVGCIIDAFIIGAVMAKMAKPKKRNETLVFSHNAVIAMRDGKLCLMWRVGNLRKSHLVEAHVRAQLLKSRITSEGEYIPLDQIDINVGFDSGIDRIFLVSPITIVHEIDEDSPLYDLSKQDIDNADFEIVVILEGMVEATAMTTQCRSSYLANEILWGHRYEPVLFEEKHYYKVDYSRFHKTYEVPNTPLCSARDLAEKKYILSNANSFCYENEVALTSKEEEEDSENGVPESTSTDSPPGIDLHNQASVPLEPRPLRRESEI
Rce1 inh = inhibitors of yeast Ras-converting enzyme. Q03530. yeast membranes, quenched prenylated peptide cleavage fluorescence. calls only. 0.27% of 290,000 active. AID 2563;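 active means fall in fluorescence gain of 50% or more versus controls, with final raw signal at or below 3038400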;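 further: plate controls were neutral control wells for no effect and wells lacking membranes for full effect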
Target sequence (Q03530 whole entry, looked up): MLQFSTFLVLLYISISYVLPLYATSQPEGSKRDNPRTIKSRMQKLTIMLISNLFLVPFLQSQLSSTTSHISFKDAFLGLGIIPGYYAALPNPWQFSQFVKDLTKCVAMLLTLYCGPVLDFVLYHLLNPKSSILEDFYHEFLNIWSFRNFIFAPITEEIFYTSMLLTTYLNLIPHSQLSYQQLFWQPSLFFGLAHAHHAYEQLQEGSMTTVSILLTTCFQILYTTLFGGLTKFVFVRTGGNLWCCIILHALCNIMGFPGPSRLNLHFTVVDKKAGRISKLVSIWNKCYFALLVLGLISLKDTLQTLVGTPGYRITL
ANO1 activ = mouse TMEM16A channel activation, primary screen; HEK293 TMEM16A/YFP-H148Q/I152L, iodide quench fluorescence; stronger effect = lower value; B-score at 10 µM; Q8BHY3; 0.3% of 340,000 active;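 active means fluorescence-ratio B-score plate-corrected deviation score at least 3 library SD below zero, with starting fluorescence score within 5 deviations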;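 further: channel opened by trigger with iodide after compound preincubation; score built on the fluorescence ratio of max minus min over baseline; more negative score means more quench and so TMEM16A activation or potentiation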
CHT inh conf = human CHT inhibition, confirmatory screen | shares compounds with CHT block | CHT-expressing cells, choline membrane potential dye; LV-to-AA substituted CHT, HEK293 cells | CHT activity remaining % of control (stronger effect = lower value), % at 10 µM | 70% of 2,400 active | AID 493221;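 active means choline transporter activity left, mean of duplicates at 10 µM, below buffer-only control mean minus 3 SD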;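 further: depolarization triggered by choline at its EC90 following an EC20 pre-addition; 0% = hemicholinium-3 full block and 100% = buffer-only control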
HEK293 MPD ctr = CHT inhibitor counter-screen hit in parental HEK293 cells | shares compounds with CHT block | membrane potential dye, choline response; active = decrease or increase beyond buffer ±3SD | membrane potential ratio readout (active if shifted either direction beyond buffer ±3SD; no single direction) at 10 µM | 4% of 2,400 active | AID 493222;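 further: parental cells lack the transporter so any hit is non-specific; ratio is peak minus trough fluorescence over baseline after EC90 choline challenge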
TMEM16A reconf = reconfirmed blocker of mouse TMEM16A calcium-activated chloride channel | AID 652189 | 39% of 2,300 active | inhibition, % at 10 µM | HEK293 TMEM16A/YFP-H148Q, iodide quench fluorescence; ionomycin added to raise cell calcium | shares compounds with ANO1 block;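 active means mean duplicate percent inhibition, scaled so buffer wells are 0 and the reference blocker 100, over three buffer SD above buffer mean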
TMEM16A Ca cntr = counter-screen for TMEM16A inhibitors: effect on calcium mobilization. shares compounds with ANO1 block. TMEM16A/YFP HEK293, Fluo4 calcium mobilization. calcium response (% of ionomycin), % at 10 µM. 2% of 2,300 active;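 active means duplicate-averaged calcium signal over 20% of the ionomycin maximum, relative to buffer baseline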;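 further: each well's signal is peak minus trough fluorescence divided by its pre-addition baseline; 0% = buffer wells and 100% = ionomycin wells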
Parental YFP cnt = acts in parental YFP-HEK293 cells lacking TMEM16A, counter-screen. 2,300 tested, under 10 active. iodide YFP quench, ionomycin. shares compounds with ANO1 block. YFP ratio F(max-min)/F0 at 10 µM;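 active means yellow fluorescent protein signal ratio exceeding the buffer control mean by over 5 SD of those controls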;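 further: ratio is mean of duplicate wells from kinetic YFP trace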
ClC-1 inh = rat ClC-1 inhibition, TMEM16A specificity screen; CHO ClC-1-YFP, iodide influx fluorescence quench; iodide control reads 0, buffer control 100; 2,300 tested, under 10 active; shares compounds with ANO1 block; ratio percent, % at 10 µM; AID 652236;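 active means duplicate-mean ratio percent above the mean of iodide-only control wells, which defines zero, plus 5 of their SD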;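 further: higher percent means stronger block of ClC-1 iodide influx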
Starred values were filed as active, the others as inactive; i = inactive; ? = inconclusive; · = not tested or not shown.

SMILES	ANO1 block	CHT allo act	CHT block	Kir21 block	Rce1 inh	ANO1 activ	CHT inh conf	HEK293 MPD ctr	TMEM16A reconf	TMEM16A Ca cntr	Parental YFP cnt	ClC-1 inh
Cc1cc(C)c(NC(=O)Cn2nnc(C(=O)NCc3ccc4c(c3)OCO4)c2N)c(C)c1	i	i	i	0.39	i	i	·	·	·	·	·	·
O=C(NNC1=C(C(=O)C(F)(F)F)CCC1)c1ccc(Br)cc1	100*	i	-7.47*	-0.3	i	i	43.1%*	i	16.0%*	i	-0.982	-9.0
Cc1ccc(SCC2(O)CCN(C(=O)c3ccc(Cl)cc3)CC2)cc1	25*	i	-5.77*	1.85	i	i	65.4%*	i	i	i	-0.93	0.5
O=S(=O)(Nc1nc2ccccc2nc1Cl)c1cccc(C(F)(F)F)c1	25*	i	-5.2*	-0.88	·	i	i	i	21.0%*	i	-1.06	-10.0
Cc1ccc(CNC(=O)CCCc2cn(C)c3ccccc23)cc1	i	i	i	-1.09	i	i	·	·	·	·	·	·
O=C(O)C1=CC[C@@H](c2ccc(Cl)cc2)N(S(=O)(=O)c2ccc(Cl)cc2)[C@H]1c1ccc(F)cc1	100*	i	-6.35*	·	·	i	57.8%*	i	i	i	-0.966	-28.0
C=CCNC(=O)c1onc(CSc2ccc(C(C)C)cc2)c1C(=O)O	25*	i	-5.18*	1.17	i	i	61.1%*	i	i	i	-1.02	-16.5
Cc1ccsc1CNC1CCCCC1	i	i	i	-0.28	i	i	·	·	·	·	·	·
Cc1ccc(-n2nnnc2SCC(N)=O)c(C)c1	i	i	i	0.38	i	i	·	·	·	·	·	·
Cc1ccc2nc(N3CCN(S(=O)(=O)c4ccc5c(c4)OCCO5)CC3)c(C#N)cc2c1	i	i	i	0.36	i	i	·	·	·	·	·	·
CC(C)(C)c1csc(NC(=O)c2ccccc2O)n1	25*	i	-6.8*	2.36	i	i	i	i	23.0%*	i	-0.953	-2.0
CCc1cc(C(=O)COc2ccccc2F)c(O)cc1O	100*	i	-5.83*	0.77	i	i	i	i	47.0%*	i	-1.1	-12.0
COc1ccc(OC)c(/C=C2\SC(=S)N(NS(=O)(=O)c3ccc(C)cc3)C2=O)c1	i	i	i	-0.23	i	i	·	·	·	·	·	·
COc1ccc(OC)c(-c2nn(-c3ccccc3)cc2C(=O)NCC(c2cccs2)N2CCOCC2)c1 (configuration not stated)	i	i	i	0.1	i	i	·	·	·	·	·	·
CCN(CC)C(=O)Cn1cnc2sc(C(=O)N3CCN(Cc4ccc5c(c4)OCO5)CC3)c(C)c2c1=O	i	i	i	-1.71	i	i	·	·	·	·	·	·
O=C(Cc1ccc(Nc2nc3ccc(Br)cc3[nH]2)cc1)NCCc1cccs1	i	i	i	0.13	i	i	·	·	·	·	·	·
CCn1c2c(c(=N)c3c1CCC3)CCC2	i	i	i	0.12	i	i	·	·	·	·	·	·
O=C1C2C(C(=O)N1/N=C/c1cc(Br)cc([N+](=O)[O-])c1O)C1C=CC2C12CC2 (configuration not stated)	i	i	-7.57*	-0.47	i	i	43.4%*	i	19.0%*	i	-0.642	9.0
CC(=O)N=c1c(C#N)cc2c(=O)n3ccccc3nc2n1CCCOC(C)C	i	i	i	-0.32	i	i	·	·	·	·	·	·
Fc1ccc(Nc2nnc(C(F)(F)F)s2)cc1Cl	100*	i	-5.2*	0.72	i	-6.76*	50.7%*	i	49.0%*	i	-1.26	-43.0
Cc1ccc(S(=O)(=O)N2CCOCC2)cc1NCC(=O)Nc1ccc(OC(F)(F)F)cc1	·	·	·	·	·	i	·	·	·	·	·	·
CCCCCCCn1ccc(=N)cc1	i	i	i	-0.99	i	i	·	·	·	·	·	·
O=c1c2cc(Br)ccc2nc(-c2cccc(C(F)(F)F)c2)n1O	100*	i	-6.02*	0.13	i	i	38.6%*	i	59.5%*	107.5%*	-1.08	-43.0
O=C(Nc1cc(S(=O)(=O)N2CCCCC2)ccc1O)c1ccccc1NS(=O)(=O)c1ccc(F)cc1	100*	i	-5.44*	-0.01	i	i	26.5%*	i	67.5%*	i	-1.05	-18.5
COc1ccc(C(=O)c2sc(Nc3ccccc3)nc2C)cc1	i	i	i	3.05	i	i	·	·	i	i	-0.965	-14.0
SMILES	ANO1 block	CHT allo act	CHT block	Kir21 block	Rce1 inh	ANO1 activ	CHT inh conf	HEK293 MPD ctr	TMEM16A reconf	TMEM16A Ca cntr	Parental YFP cnt	ClC-1 inh
Cc1[nH]n(-c2ccccc2)c(=O)c1N=Nc1c(O)cc(S(=O)(=O)N(C)C)c2ccccc12	100*	i	-8.45*	-0.42	i	i	33.8%*	i	48.0%*	i	-0.95	-3.0
CC(C)c1ccc(/C=N/NC(=O)c2ccc(-n3cnnn3)cc2)cc1	·	·	·	·	·	i	·	·	·	·	·	·
O=C(Nc1ccccc1O)c1ccccc1O	100*	i	-8.85*	1.07	i	i	40.4%*	i	31.5%*	i	-1	-26.0
CC1CCCCC12NC(=O)N(CC(=O)OCC(=O)NC(=O)c1ccccc1)C2=O (configuration not stated)	·	·	·	·	·	i	·	·	·	·	·	·
O=C(Cn1c(=O)n(CCCCC(=O)NC2CCCC2)c(=O)c2ccccc21)NCCC1=CCCCC1	100*	i	-6.95*	-0.97	i	i	i	i	i	i	-0.817	-3.0
O=C(O)c1c(-c2ccccc2)c2oc3ccccc3c2[nH]c1=O	i	i	i	-1.11	?	i	·	·	·	·	·	·
CCCCNC(=O)C1CCCN(S(=O)(=O)c2c(C)noc2/C=C/c2cccs2)C1 (configuration not stated)	i	i	i	1.13	i	i	·	·	·	·	·	·

Screening data (PubChem)
